# JMJD2A Tudor inh: qHTS Assay for Inhibitors of JMJD2A-Tudor Domain; Lysine-specific demethylase 4A (Homo sapiens), O75164; AlphaScreen JMJD2A-Tudor / H3K4me3 peptide binding; Potency, µM (highest dose often 114 µM), for inactives: at the top dose activity change, negative = inhibition, usual class: inhibitors; actives 4.4% (n = 390,000); also: % is scaled to controls: 0 for no effect and ±100 for the full control effect; nearly all actives have a fitted effect of over 50% in size
# HP1b binding inh: HTS for Inhibitors of HP1-beta Chromodomain Interactions with Methylated Histone Tails; AlphaScreen HP1-beta / biotin-H3K9me3 peptide binding; Potency, µM (doses to about 114 µM), inactives show at the top dose activity change, negative = inhibition, usual class: inhibitors; actives 0.56% (n = 390,000); also: nearly all actives have a fitted effect of over 70% in size
# Target sequence (P83916 whole entry, looked up): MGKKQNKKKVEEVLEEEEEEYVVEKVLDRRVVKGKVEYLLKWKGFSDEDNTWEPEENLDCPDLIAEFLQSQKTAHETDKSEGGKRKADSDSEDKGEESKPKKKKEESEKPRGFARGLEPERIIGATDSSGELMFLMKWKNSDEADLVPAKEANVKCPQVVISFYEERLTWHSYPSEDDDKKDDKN
#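 AlphaScreen: HP1-beta (50 nM) preformed 30 min with biotin-H3(1-18)K9me3 peptide (50 nM) in PBS pH 7.4, 0.01% Tween-20. Compound added for 30 min at RT, then streptavidin donor/nickel chelate acceptor beads (10 ug/mL) for 30 min.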
# PLK1 PBD block: qHTS for Inhibitors of PLK1-PDB (polo-like kinase 1 - polo-box domain): Primary Screen; Plk1 PBD binding of FITC phosphopeptide, fluorescence polarization; Potency, µM, inactives show max response, negative = inhibition, actives largely listed as inhibitors; actives 2.8% (n = 360,000); also: series mostly up to about 57 µM; % is scaled to controls: 0 for no effect and ±100 for the full control effect; nearly all actives have a fitted effect of over 65% in size
# BAZ2B inh: qHTS Assay for Inhibitors of BAZ2B; Bromodomain adjacent to zinc finger domain protein 2B (Homo sapiens), Q9UIF8; AlphaScreen BAZ2B-H3K14Ac peptide displacement; Potency, µM (titrated, usually from 114 µM), for inactives: top-dose activity change, negative = inhibition, usual class: inhibitors; actives 4.4% (n = 360,000); AID 504333, 2011; also: % is scaled to controls: 0 for no effect and ±100 for the full control effect; nearly all actives have a fitted effect of over 60% in size
#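 Protein-peptide AlphaScreen: BAZ2B 50 nM, b-H3K14Ac 50 nM, 1x PBS pH 7.4 + 0.01% Tween-20. Preincubation 30 min RT; cpd 30 min RT (top 110 uM); beads 20 min RT, light-protected.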
# G9a inh: qHTS Assay for Inhibitors of Histone Lysine Methyltransferase G9a; G9a H3K9 monomethylation, AlphaScreen, 2 h; AID 504332, 2011; Potency, µM (top dose mostly 102 µM), inactives show at the highest dose activity, negative = inhibition, usual class: inhibitors; Histone-lysine N-methyltransferase EHMT2 (Homo sapiens), Q96KQ7; actives 8.8% (n = 350,000); also: % is scaled to controls: 0 for no effect and ±100 for the full control effect; nearly all actives have a fitted effect of over 75% in size
# Target sequence (Q96KQ7 913-1193 limits assumed): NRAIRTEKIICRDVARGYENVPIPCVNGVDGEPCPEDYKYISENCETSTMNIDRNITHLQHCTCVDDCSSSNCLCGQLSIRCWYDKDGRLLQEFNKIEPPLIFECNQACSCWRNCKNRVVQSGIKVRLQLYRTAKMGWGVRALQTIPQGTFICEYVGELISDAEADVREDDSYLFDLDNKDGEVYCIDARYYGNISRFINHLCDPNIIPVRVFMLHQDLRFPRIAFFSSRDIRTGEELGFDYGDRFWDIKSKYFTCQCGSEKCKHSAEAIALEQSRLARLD
#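 Step 1: enzyme (final 20 nM) with compound, 15 min RT. Step 2: substrate peptide 500 nM and SAM 20 uM, 2 h RT. Step 3: anti-H3K9me1 antibody and AlphaScreen beads, 10 min, then plate read.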
# ALOX12 inh: Primary qHTS assay for inhibitors of human arachidonate 12S-lipoxygenase (ALOX12): Round 2 | purified 12hLO, xylenol orange hydroperoxide absorbance | actives 1.1% (n = 580,000) | Potency, µM (highest dose often 108 µM), inactives show top-dose activity change, negative = inhibition, most hits filed as inhibitors | Polyunsaturated fatty acid lipoxygenase ALOX12 (Homo sapiens), P18054; also: % is scaled to controls: 0 for no effect and ±100 for the full control effect
#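 Purified human 12hLO (150 nM final) in 25 mM Hepes, 0.01% Triton X-100, pH 7.0 was preincubated 15 min at room temperature with compound. Then 40 uM arachidonic acid was added, 30 min. Hydroperoxide was read by Fe-XO absorbance ratio 573/405 nm.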
# The depositor's hits bear a star; u = inconclusive; x = no result given; [ ] = another dose, or the depositor's remark. The list is not random: actives were taken first. Their share in the collection is about 9%. Calls follow the shape of the dose curve; as a rule, active = well fitted curve in the direction sought with a large enough effect; inconclusive = small, poorly fitted or top-dose-only effect, or another doubt; inactive = no such curve, though single readings can be large; an effect the other way counts as inactive or inconclusive. Potency is read from the fitted curve at half-maximal effect.
SMILES,JMJD2A Tudor inh,HP1b binding inh,PLK1 PBD block,BAZ2B inh,G9a inh,ALOX12 inh
CN(CCc1ccccc1)c1cc2c(c3c1ccn3C)C1CCC2C1 (configuration not stated),x,x,3%,x,x,45µM*
COc1ccc2oc(C)c(C(=O)NN)c2c1,-23%,24%,-3%,-11%,10µM*,0%
CCN1CCN(Cc2ccc(OC)c(OCc3ccccc3)c2)CC1,-19%,8%,-5%,-38%,u,u
COc1cccc(N=Nc2c(N)[nH][nH]c2=O)c1,-26%,-6%,-8%,-37%,4.5µM*,u
CCc1cc(OCCOCCN(C)C)ccc1Cl,2.2µM*,u,1%,u,u,u
CCOc1ccc(Cl)cc1CNc1nnnn1C,-14%,-12%,-29%,-3%,2%,2%
O=C(NCCN1CCOCC1)c1ccc2c(c1)n(Cc1cccc(F)c1)c(=O)c1ccnn12,x,x,x,x,x,19%
COc1ccccc1-c1ccc(OCCCN2CCC(C(O)(c3ccccc3)c3ccccc3)CC2)cc1,x,x,x,x,x,40µM*
Cc1ccc(CNC(=O)/C=C/c2ccc(Br)o2)cc1,-2%,16%,-21%,u,1.4µM*,u
CN1CCN(c2ccc(Cl)cc2NC(=O)CN2C(=O)NC(C)(c3ccccc3)C2=O)CC1 (configuration not stated),-22%,27%,-1%,-22%,45µM*,1%
Cc1ccc(C(=O)CSc2ncnc3ccccc23)o1,-4%,-2%,-12%,-20%,25µM*,-19%
COc1ccc(C)cc1S(=O)(=O)Nc1cccc(-c2ccc(N3CCCCCC3)nn2)c1,16µM*,4%,17µM*,-13%,10%[0.501 µM],8%
O=c1cc(CO)oc(CN2CCCC2)c1O,89µM*,3%,0%,u,45µM*,-1%
Cc1ccc(CNS(=O)(=O)c2ccc3c(c2)NC(=O)CS3)cc1,4%,52%,4%,6%,36%,6%
Cc1ccc2oc(=O)c3cnn(CC(=O)Nc4ccccc4N4CCN(C)CC4)c3c2c1,-22%,28%,3%,13%,1%[59 µM],18%
O=C(O)COCC(=O)N[C@H]1CCN2C(=O)c3cc(-c4ccccc4)ccc3NC(=O)[C@H]12,x,x,x,x,x,0%[176 µM]
O=c1c2c3c(sc2nc2n1CCCCC2)CCCC3,u,-31%,27µM*,x,u,-28%
O=C1C2CCCN2c2ccc(S(=O)(=O)N3CCOCC3)cc2N1Cc1ccccc1F (configuration not stated),-10%[57.1 µM],44%,-15%,2%,x,x
O=C(CCc1c[nH]c2ccccc12)NC1CCc2n[nH]c(=O)n2CC1 (configuration not stated),x,x,x,x,x,33%
CC(NC(=O)c1ccc(N(C)C)cc1)c1ccc(F)cc1 (configuration not stated),-25%,22%,-8%,-16%,14%,32%
O=C(O)c1cc2ccccc2cn1,0.32µM*,0%[57 µM],-3%,x,x,1%
O=C(C1CCC1)N1CCN(C(=O)Cc2ccsc2)[C@H]2CS(=O)(=O)C[C@H]21,x,x,x,x,x,10%
N#Cc1c(-c2ccc(Cl)cc2)cc(-c2ccccc2)nc1SCC(=O)O,-26%,46%,u,56µM*,u,11µM*

# Screens (PubChem)
